High-throughput results from PubChem.
PLK1 PBD inh – blocks phosphopeptide binding to human PLK1 polo-box domain. Plk1 PBD binding of FITC phosphopeptide, fluorescence polarization. 2.8% of 360,000 active. Potency, µM, inactives show max response, negative = inhibition, usual class: inhibitors. P53350. AID 720504; note: potency is the fitted concentration of half-maximal effect; series mostly up to about 57 µM; % is set by controls: 0 for no effect and ±100 for the full control effect; nearly all actives have a fitted effect of over 65% in size
Target sequence (P53350 whole entry, looked up, the tested form may be a part): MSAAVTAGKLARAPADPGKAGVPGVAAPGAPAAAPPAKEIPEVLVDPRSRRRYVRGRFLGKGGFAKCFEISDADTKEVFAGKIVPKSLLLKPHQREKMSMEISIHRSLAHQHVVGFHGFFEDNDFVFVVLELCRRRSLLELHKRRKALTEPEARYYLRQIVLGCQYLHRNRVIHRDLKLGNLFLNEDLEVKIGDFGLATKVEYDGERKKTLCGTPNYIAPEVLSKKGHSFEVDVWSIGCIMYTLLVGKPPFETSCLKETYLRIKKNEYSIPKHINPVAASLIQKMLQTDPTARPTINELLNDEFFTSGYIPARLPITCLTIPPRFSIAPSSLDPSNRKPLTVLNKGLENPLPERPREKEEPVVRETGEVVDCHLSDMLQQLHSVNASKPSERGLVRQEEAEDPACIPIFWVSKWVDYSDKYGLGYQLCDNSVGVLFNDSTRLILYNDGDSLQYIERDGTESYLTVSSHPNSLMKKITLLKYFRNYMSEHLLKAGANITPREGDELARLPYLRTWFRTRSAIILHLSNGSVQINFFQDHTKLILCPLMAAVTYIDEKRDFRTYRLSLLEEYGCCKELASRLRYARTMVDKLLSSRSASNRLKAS
MBNL1-CUG inh – inhibitors of human MBNL1 binding to CUG repeat RNA | 0.036% of 280,000 active | Potency, µM (doses to about 57.5 µM), without a hit: at the highest dose activity change, negative = inhibition, most hits filed as inhibitors | TR-FRET MBNL1-His/biotin-(CUG)12 binding, 665/545 ratio | Q9NR56 | AID 2675; active = well fitted inhibition curve with a large enough effect in the signal ratio, with a control signal flat, not every such curve was filed as active; inconclusive = small, poorly fitted or top-dose-only effect, or effect the other way, or a change in a side signal; inactive = no such curve, though single readings can be large or run the other way; the % refers to the signal ratio; note: potency is the fitted concentration of half-maximal effect; % is set by controls: 0 for no effect and ±100 for the full control effect
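His-tagged MBNL1 binding to biotinylated (CUG)12 RNA was measured by TR-FRET using terbium anti-His antibody (0.055 ng/ul final) and streptavidin-XL665 (5 nM final). Compounds were titrated 92 nM to 58 uM; 60 min at room temperature.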
hERG WT inh – KCNH2 (human, wildtype) channel inhibition; Q12809; activity change, % at 1.84 µM; U2OS, BacMam KCNH2, thallium flux FluxOr; hits give low values; 0.37% of 340,000 active;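 active = maximum activity change below -70%; inconclusive = maximum activity change between -70% and -50%; inactive = maximum activity change above -50%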; note: % is set by controls: 0 for no effect and ±100 for the full control effect
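U2OS cells were transduced with wild-type KCNH2 virus (2.03 x 10^8 / mL) for 4 h at room temperature, then cultured overnight at 37 C. Thallium flux was read with FluxOr dye. Rate constants were normalized to DMSO controls.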
CBFb-RUNX1 inh – CBF-beta/RUNX1 interaction disruption; AlphaScreen CBFb-His/RUNX1-biotin binding, biochemical; Potency, µM (highest dose often 59.8 µM), for the others: top-dose activity, negative = inhibition, actives largely listed as inhibitors; AID 1477; 230,000 tested, under 10 active; note: % of control where 0% means no effect
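CBFb-His/RUNX1-biotin, 30 nM each, preincubated 20 min RT; compound 15 min RT; Ni + streptavidin beads 50 ng each, 90 min RT; AlphaScreen read.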
VDR inhibitor – blocks the human vitamin D receptor | VDR-SRC2-3 peptide fluorescence polarization, 2 h | 0.93% of 400,000 active | P11473 | Potency, µM, for inactives: max response, negative = inhibition, hits mostly inhibitors; note: potency is the fitted concentration of half-maximal effect; % is set by controls: 0 for no effect and ±100 for the full control effect
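VDR–SRC2-3 interaction, FP format. Cmpds 23 nl via pintool, brief spin, 2 h ambient incubation.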
KCNH2 3.1 inh – blocks the human KCNH2 3.1 channel isoform. 0.95% of 340,000 active. activity change, % (tested at about 1.8 µM). AID 720553. U2OS KCNH2 3.1, thallium flux FluxOr; hits give low values;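 active = maximum activity change below -70%; inconclusive = maximum activity change from -70% to -50%; inactive = maximum activity change above -50%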;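 note: thallium influx rate constant from kinetic fluorescence after stimulation buffer; % is set by controls: 0 for no effect and ±100 for the full control effect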
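Channel expression came from 3.1 mutant virus (1.77 x 10^8 /mL) applied to suspended U2OS cells for 4 h. Flux was tracked with FluxOr dye plus Red40 quencher, and kinetic rate constants normalized to controls.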
Starred values were filed as active, the others as inactive; ? = inconclusive; / = no result given; [ ] = remark or other dose. Compounds with a hit are over-represented: about 3.8% of the library has one in this group of screens. Unless noted, calls come from the whole dose curve; as a rule, active = well fitted curve in the direction sought with a large enough effect; inconclusive = small, poorly fitted or top-dose-only effect, or another doubt; inactive = no such curve, though single readings can be large; an effect the other way counts as inactive or inconclusive.

SMILES | PLK1 PBD inh | MBNL1-CUG inh | hERG WT inh | CBFb-RUNX1 inh | VDR inhibitor | KCNH2 3.1 inh
COc1ccc(C(=O)/C=C/C(=O)N(CC(=O)NCCC(C)C)Cc2cccs2)c(O)c1 | 33.6µM* | -13.9% | / | 6.6% | -9.6% | -2.0
Cc1nc2nc(CNC(=O)OC(C)(C)C)nn2c(C)c1CCC(=O)NCc1ccc(F)cc1 | / | / | / | / | 6.3% | /
COc1cc(/C=C2\C(=N)N3N=C(S(C)(=O)=O)SC3=NC2=O)ccc1OS(=O)(=O)c1ccc(C)cc1 | 23.8µM* | 13.4% | 0.8 | / | ? | -8.9
CCS(=O)(=O)C1=NSC2=NC(=O)/C(=C\c3ccc(OC(=O)c4ccco4)c(OC)c3)C(=N)N21 | ? | 13.1% | 7.4 | / | -25.5% | 20.6
CC(C)NS(=O)(=O)c1ccc(OCC(=O)Nc2ccc(F)cc2)cc1 | 23.8µM* | -5.1% | 9.3 | -1.3% | 1.7% | 8.3
CCOC(=O)c1c(NC(=O)c2cccc([N+](=O)[O-])c2C(=O)O)sc2c1CCCC2 | ? | ? | -3.6 | / | -21.7% | 18.1
COc1ccccc1-c1ccc2ncnc(N3CCNCC3)c2c1 | / | / | / | / | -21.8% | /
C=CCn1nc([N+](=O)[O-])nc1Sc1cccc2cccnc12 | 7.52µM* | ? | 1.0 | / | ? | 18.0
O=C(c1cnc(N2CCOCC2)c2ccccc12)N1CCN(c2ccc(F)cc2)CC1 | / | / | / | / | 12.9% | /
CCCCOc1ccc(Cc2c(COCC)[nH]c(=S)[nH]c2=O)cc1 | -29.0% | -1.5% | -6.2 | 0.6% | 7.1% | 2.8
Cc1cc(NC(=O)COc2ccc3oc4ccccc4c3c2)no1 | 29.9µM* | 19.4% | -5.6 | 5.3% | -22.3% | 6.3
CC(C)c1ccc(/C=C2\CC/C(=C\C=N\N(C)C)C2=O)cc1 | -6.0% | -0.1% | -8.7 | -0.9% | -0.9% | -1.1
COc1ccc(-c2cc(C(=O)N3CCN(c4ncccn4)CC3)c3ccccc3n2)cc1 | 0.9% | / | 4.9 | / | 8.0% | -11.4
CCCC(=O)NCC(c1ccc2c(c1)OCO2)N1CCN(c2ccc(F)cc2)CC1 (stereo unspecified) | / | / | / | / | 4.4% | /
O=C(C1=C(O)C(=O)N(CCc2ccccc2)C1c1cccs1)c1ccco1 (stereo unspecified) | -11.6% | 27.3% | -1.2 | 2.2% | -24.4% | -124.3*
CCCCN(Cc1cc2cc(OC)ccc2[nH]c1=O)C(=O)c1ccccn1 | ? | 2.4% | 0.6 | -4.9% | -6.2% | -2.5
O=C(COc1cccc(Br)c1)N/N=C1\CCSC1 | 21.2µM* | -0.8% | 3.2 | -2.3% | ? | -11.4
CCOc1ccc(NC(=O)CN(C)C(=O)c2ccccc2Cc2ccccc2)cc1OCC | 9.0% | / | 5.7 | / | 1.2% | 5.2
O=C(O)c1ccc(N/N=C/c2cn(Cc3ccccc3F)c3ccccc23)cc1 | 29.9µM* | 4.0% | 0.3 | -18.2% | -29.9% | 12.2
COc1ccc(NC(=O)CN(C)C(=O)c2cc(-c3ccco3)nc3ccccc23)cc1 | ? | / | 0.2 | / | -5.7% | -0.9
Cc1[nH]n(-c2ccccc2)c(=O)c1C(c1cccc([N+](=O)[O-])c1)c1c(C)[nH]n(-c2ccccc2)c1=O | 23.8µM* | -1.2% | 1.0 | -0.5% | 56.2µM* | 7.4
COCCNC(=O)c1sc2nc3n(c(=O)c2c1C)CCC3 | / | / | / | / | 5.1% | /
CCOc1ccc(Nc2ncnc3c2nc2n3CCCC2)cc1 | / | / | / | / | 10.3% | /
CC1=C(C(=O)Nc2ccccc2)C(c2cccn2C)n2ncnc2N1 (stereo unspecified) | / | / | / | / | 14.4% | /
O=C(/C=C/c1cn(CC(O)CN2CCCCCC2)c2ccccc12)c1cccs1 (stereo unspecified) | 27.4% | / | -1.1 | 2.1% | 16.5% | -85.7*
SMILES | PLK1 PBD inh | MBNL1-CUG inh | hERG WT inh | CBFb-RUNX1 inh | VDR inhibitor | KCNH2 3.1 inh
Nn1c(Cc2ccc(Br)cc2)n[nH]c1=S | 11.9µM* | -2.3% | -7.7 | 9.5% | 89.1µM* | 1.6
COCc1nnc(NC(=O)C2CCN(C(=O)c3ccco3)CC2)s1 | 26.7µM* | -0.8% | 3.1 | / | -7.5% | 10.4
COCCNC(=O)C(c1ccco1)N(C(=O)Cn1nnc2ccccc21)c1cc(C)ccc1C (stereo unspecified) | 3.36µM* | 11.2% | -6.6 | -4.0% | ? | 3.4
CC1CN(C)C(C)C/C1=N\Oc1ccc([N+](=O)[O-])cc1 (stereo unspecified) | -1.9% | ? | -14.5 | 3.1% | 20.0% | -88.0*
O=[N+]([O-])c1cc([N+](=O)[O-])c2oc(-c3ccccc3)c(Br)c2c1O | 8.44µM* | 3.7% | -1.2 | / | -28.3% | -11.3
CN(C)c1ccc(-c2ccc3ncnc(NCc4ccccc4)c3c2)cc1 | / | / | / | / | -4.8% | /
O=C(COc1ccc(F)cc1)Nc1ccccc1C(=O)OCc1cc(=O)n2nc(C3CC3)sc2n1 | / | / | / | / | 10.7% | /
COc1cc(C=O)ccc1OCc1cn(CC(=O)c2ccc(O)cc2)nn1 | -25.1% | / | 2.8 | / | -9.6% | 7.3
CCOC(=O)c1c(NC(=O)CCC(=O)O)sc2c1CCCCC2 | 6.7µM* | -2.0% | -13.7 | -1.7% | ? | 11.7
COc1cccc(C(=O)C2CCCN(Cc3ccc(OC)c(Cn4cncn4)c3)C2)c1 (stereo unspecified) | -5.4% | -10.2% | 13.3 | 1.5% | 4.8% | -2.6
CCOC(=O)Cn1c(=O)n(C2CCCCC2)c2nc(-c3ccc(Cl)cc3)nc(C(N)=O)c21 | / | / | / | / | -10.0% | /
COCCNC(=O)CN(Cc1ccc2c(c1)OCO2)C(=O)CCC(=O)Nc1nccs1 | 3.36µM* | 4.0% | 11.6 | 6.9% | ? | 2.0
COc1ccc(CNc2nc(-c3ccc(C(=O)N(C)C)cc3)nc3ccccc23)c(OC)c1 | / | / | / | / | -10.9% | /
COc1ccc(-c2nc3ccccc3s2)cc1NC(=O)c1cc2ccccc2o1 | / | / | / | / | 0.8% | /
CC1(C)CC(=O)C2=C(C1)O[C@@]1(CCCCN3C(=O)c4ccccc4C3=O)Cc3cc(C#N)ccc3C2O1 | / | -1.8%[11.5 µM] | / | / | / | /
Cc1cc(=O)c2cc(C(=O)Nc3ccc(F)cc3)ccc2[nH]1 | / | / | / | / | 24.1% | /
COc1ccc(C(=O)CSc2nnc(-c3ccco3)n2CC2CCCO2)cc1 (stereo unspecified) | -14.3% | -5.3% | -2.0 | 4.9% | -6.9% | -14.7
Cc1cc(N/N=C/c2ccco2)c2ccccc2n1 | 23.8µM* | 18.8% | 14.6 | 0.5% | ? | 32.8
O=C(NCCc1nc2ccccc2n1CCOc1ccc2ccccc2c1)C1CCCCC1 | / | / | / | / | -2.4% | /
Cc1ccc2c(c1)CCCN2C(=O)Nc1ccc2c(c1)OCO2 | 26.7µM* | 4.9% | -17.6 | -8.1% | ? | 10.9
CC(C)(C)c1ccc(OCc2ccc(C(=O)N/N=C/c3ccc([N+](=O)[O-])cc3)o2)cc1 | -5.2% | 4.0% | -2.9 | 1.4% | 12.8% | -80.0*
COc1cc(NC(=O)N2CCSc3ccccc32)cc(OC)c1OC | / | / | / | / | 5.6% | /
